From PubChem
Shown is part of a subset that was picked to be rich in hits.
LmPK inhibitor: blocks Leishmania mexicana pyruvate kinase activity; purified LmPK, Kinase-Glo ATP luminescence, 1 h; AID 1721; Potency, µM (highest dose often 57.5 µM), for the others: at the top dose activity change, negative = inhibition, most hits filed as inhibitors; hit rate 0.37% among 290,000; further: potency means the concentration at half of the fitted maximal effect; on the % scale 0 is the no-effect control and ±100 the full control effect
Target sequence (Q27686 whole entry, looked up): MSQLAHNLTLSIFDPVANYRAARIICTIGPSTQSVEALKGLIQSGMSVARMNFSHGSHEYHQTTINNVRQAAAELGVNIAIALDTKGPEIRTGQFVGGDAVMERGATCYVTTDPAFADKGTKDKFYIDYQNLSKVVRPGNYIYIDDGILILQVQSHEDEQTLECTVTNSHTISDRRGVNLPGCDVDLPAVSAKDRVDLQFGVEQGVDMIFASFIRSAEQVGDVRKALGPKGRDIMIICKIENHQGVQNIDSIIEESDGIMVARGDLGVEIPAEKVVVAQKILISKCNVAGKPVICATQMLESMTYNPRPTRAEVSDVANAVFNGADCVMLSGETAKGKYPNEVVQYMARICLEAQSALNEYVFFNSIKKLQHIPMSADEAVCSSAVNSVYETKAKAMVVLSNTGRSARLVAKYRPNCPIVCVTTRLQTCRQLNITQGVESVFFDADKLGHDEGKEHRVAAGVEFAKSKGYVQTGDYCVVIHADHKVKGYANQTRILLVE
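Purified LmPK (0.1 nM) converted ADP (0.1 mM) to ATP with PEP (0.5 mM) in imidazole buffer pH 7.2 with KCl and MgCl2, 1 h at room temperature. ATP was read by Kinase-Glo luminescence; data normalized to uninhibited and no-enzyme controls.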
Cycloheximide cs: counter-screen hit for Shiga toxin inhibitors, cycloheximide | cell reporter, cycloheximide protein synthesis inhibition counterscreen | max response, % | hit rate 12% among 300,000; in the data active means max response mostly above about 13%, no sharp cut-off; inactive means mostly below about 14%; further: read at 38.3 µM for the half of the compounds with a filed dose; 0% is about no effect
Shiga toxin inh: blocks Shiga toxin action in Vero cells; hit rate 9.2% among 290,000; inhibition, % at 38.7 µM; Vero cells, Shiga toxin protein synthesis inhibition reporter; in the data active means inhibition mostly above about 28%, no sharp cut-off; inactive means mostly below about 43%; further: 0% is about no effect
Tb PYK inh: T. brucei pyruvate kinase inhibition | Q57TT1 | TbPYK enzyme, Kinase-Glo Plus ATP luminescence, 45 min | Potency, µM (series often up to 76.8 µM), for inactives: at the top dose activity, negative = inhibition, hits mostly inhibitors | hit rate 0.12% among 410,000 | AID 624173; further: potency means the concentration at half of the fitted maximal effect; on the % scale 0 is the no-effect control and ±100 the full control effect; nearly all actives have a fitted effect of over 50% in size
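In this concentration-response screen, enzyme-free wells defined baseline while DMSO plates tracked drift. Each reaction combined TbPYK, substrate, compound and 130 uM ADP for 45 min at room temperature. Kinase-Glo Plus luminescence gave the signal.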
FBPA Giardia inh: Giardia lamblia aldolase inhibition; A8B2U2; purified Giardia FBPA; Potency, µM (series often up to 59.6 µM), without a hit: at the highest dose activity, negative = inhibition, most hits filed as inhibitors; hit rate 0.71% among 290,000; AID 2451; further: potency means the concentration at half of the fitted maximal effect; on the % scale 0 is the no-effect control and ±100 the full control effect; nearly all actives have a fitted effect of over 55% in size
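Giardia FBPA (40 nM reagent) was preincubated 10 min at RT with compound (up to 57.5 uM final), then substrate plus GAPDH/TPI/NAD/arsenate coupling system with diaphorase/resazurin was added; resorufin fluorescence (525/598 nm) was read after 20 min.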
Sm TGR inh: inhibitors of Schistosoma mansoni thioredoxin glutathione reductase. Q962Y6. purified TGR, DTNB reduction, TNB absorbance 405 nm. Potency, µM (top dose mostly 114 µM), without a hit: at the highest dose activity change, negative = inhibition, hits mostly inhibitors. hit rate 3% among 360,000; further: potency means the concentration at half of the fitted maximal effect; on the % scale 0 is the no-effect control and ±100 the full control effect; nearly all actives have a fitted effect of over 60% in size
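Kinetic colorimetric format: TGR-catalysed, NADPH-driven DTNB reduction monitored via TNB absorbance. Enzyme dispensed at 20 nM; compound exposure 15 min at room temperature before reaction start.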
Active calls of the source: *; ? = inconclusive; / = not tested or not shown; + = active, no number; [ ] = another dose, or the depositor's remark. Unless noted, the call rests on the fitted dose curve; in most records, active means well fitted curve in the direction sought with a large enough effect; inconclusive means small, poorly fitted or top-dose-only effect, or another doubt; inactive means no such curve, though single readings can be large; an effect the other way counts as inactive or inconclusive.

SMILES	LmPK inhibitor	Cycloheximide cs	Shiga toxin inh	Tb PYK inh	FBPA Giardia inh	Sm TGR inh
COc1ccc(-c2cc3c(=O)n(CC(=O)NCc4cccnc4)ncn3n2)cc1	-5%	28*	37*	2%	-5%	1%
Cc1ccc(NC(=S)NC(=O)C2CC2)c(C)c1	-12%	34*	64*	-2%	/	?
CCC(=O)Nc1cccc(-c2cn3ccsc3n2)c1	0%	17	43	-7%	2%	5%
O=C(Nc1ccc2c(c1)OCO2)c1ccc(Cl)s1	-20%	78*	81*	-15%	-18%	-1%
COc1cccc(-c2nc(N)nc(SC)c2C#N)c1	0%	14*	31	1%	2%	0%
OCCN1CCN(c2ncnc3c2ncn3[C@H]2CN(Cc3cccnc3)C[C@@H](CO)O2)CC1	/	/	/	1%	/	/
COc1cc(OC)cc(C(=O)Nc2ccc(-c3nc4ccccc4o3)cc2)c1	1%	12	48*	-1%	-1%	0%
COc1cc(OC)c(NC(=O)c2sc3nc4n(c(=O)c3c2C)CCCC4)cc1Cl	/	/	/	-1%	/	50µM*
O=C1NC[C@H](CCCCN2C[C@H](Cc3ccccc3)N(CC3CCCCC3)C(=O)C2=O)N(CCc2ccccc2)C1=O	/	/	/	4%	/	/
C[C@H](NC(=O)CCC1CCC(=O)N1)c1ccccc1 (stereo partly drawn)	/	/	/	-11%	/	/
CC(=O)c1cccc(Nc2nc(-c3ccccc3)cs2)c1	-2%	33*	107*	-13%	-7%	/
O=C(CC1N=C2c3ccccc3N=C(SCc3ccc(F)cc3)N2C1=O)NCc1ccco1 (stereo not drawn)	1%	33*	30*	-7%	11%	?
COCC(=O)N1CCC2(CCCN(Cc3nccs3)C2)CC1	/	/	/	1%	-2%	/
O=C(CSc1nnc2ccccn12)N1CCOCC1	-6%	3	-5	0%	4%	3%
O=C(NC1CCCCC1)c1cc2c(Cl)nc3ccccc3c2s1	/	/	/	3%	/	9%
CC1(C)Cc2c(C#N)c(N3CCCC3)nc(-c3ccco3)c2CO1	-5%	-2	-10	/	-14%	3.5µM*
COCCN(CC1CCCN(C2Cc3ccccc3C2)C1)C(=O)CCC(C)=O (stereo not drawn)	3%	9	12	1%	-5%	?
Cc1nc2cnc(Oc3ccccc3)nc2n(C2CC2)c1=O	/	/	/	/	-5%	/
Cc1ccc(N2CCN(C(=S)c3ccc(N(C)C)cc3)CC2)cc1	6%	59*	+	-23%	-5%	7%
Cc1cc(CNC(=O)CCc2nnc(CCCc3ccccc3)o2)nn1C	4%	37*	33*	-2%	0%	-18%
COc1ccc(C(=O)c2sc(Nc3ccccc3)nc2C)cc1	5%	7	8	2%	6%	10%
O=C(NCc1cccnc1)c1ccc2sc([C@@H]3O[C@H](CO)[C@H](O)[C@H](O)[C@H]3O)nc2c1	/	/	/	2%	/	/
Cc1ccc(-c2nc(C#N)c(NCCc3ccccn3)o2)cc1	5%	17*	36	-5%	-5%	-23%[11.4 µM]
CCOC(=O)c1c(NC(=S)Nc2ccccc2)sc2c1CC(C)(C)SC2	3%	7	10	-19%	-5%	?
N#CC1C(=O)NC(=O)C(C#N)C12CCCC2 (stereo not drawn)	/	/	/	-3%	/	/
SMILES	LmPK inhibitor	Cycloheximide cs	Shiga toxin inh	Tb PYK inh	FBPA Giardia inh	Sm TGR inh
O=c1[nH]c2ccccc2nc1CCc1ccccc1	-3%	24*	71*	-3%	1%	-2%
COCCCn1c(SCC(=O)Nc2ccc3c(c2)OCCO3)nnc1-c1ccoc1C	3%	27*	76*	-2%	6%	0%
CC(C)CN(Cc1c(O)ccc2ccccc12)CC(C)C	0%	-1	15	-1%	-12%	/
O=C(c1cc(C2CCCCN2S(=O)(=O)c2cccs2)on1)N1CCOCC1 (stereo not drawn)	/	/	/	3%	/	/
CC(C)(C)NC(=O)NC(=O)CN1CCN(c2ncc(C(F)(F)F)cc2Cl)CC1	-16%	7	19	-30%	1%	6%
Cc1ccc(NC(=S)NC(=O)C2CCCC2)cc1C	0%	50*	91*	-3%	/	?
